Experimental data taken from PubChem BioAssay AID488841 (Sanford-Burnham Center for Chemical Genomics, 2010).
Screen size: about 1,400 compounds; about 380 (27%) were called active.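 Rule for the calls: active = mean inhibition above 50% across duplicate retests at 10 µM; inactive = the rest.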 This is one part of the list.

Assay: inhibition of NALP1/ASC/caspase-1 reporter signal in yeast, confirmation, NALP1 inhibitor project, S. cerevisiae, luminescence, single concentration (AID 488841);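 note: plate controls were DMSO in galactose medium for no effect and cells in plain SD medium for full effect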
Settings: S. cerevisiae NALP1/ASC/Caspase-1 reporter, beta-gal luminescence; at 10 µM; hits give high values
In the case of `COc1ccc(CNC(=O)CCNS(=O)(=O)c2ccc(C)cc2)cc1`, the inhibition is reported as 19.6% (inactive). With `Cc1ccc(/C(N)=N/OC(=O)c2cccs2)cc1` the inhibition was 57.2% (active). With `CCc1cc(OCCCCNCc2ccccc2)ccc1Cl` the inhibition was 43.2% (inactive). For `COc1ccc(S(=O)(=O)N2CCOC2CNC(=O)C(=O)NCCCN2CCOCC2)cc1C` (centres undefined), the inhibition was 36.4% (inactive). With `O=C(CCNC(=O)c1ccccc1Cl)Nc1ccc2c(c1)OCO2` the inhibition was 22.9% (inactive). With `NS(=O)(=O)c1ccc(NC(=O)COC(=O)c2cn(-c3ccccc3)nc2-c2ccc(F)cc2)cc1` the inhibition was 18.7% (inactive). For `Cn1c(=O)c2c(nc(Sc3ncccn3)n2Cc2ccccc2Cl)n(C)c1=O`, the inhibition was 29.4% (inactive). With `Cc1ccc(Cl)cc1N1CCN(S(C)(=O)=O)CC1` the inhibition was 39.6% (inactive). With `c1ccc(-c2ccc(-c3cn4c(n3)CCC4)cc2)cc1` the inhibition was 85.2% (active). For `C#CCN(C)CCCOc1ccc(Cl)cc1Cl`, the inhibition was 55.1% (active). For `COc1ccc(C(CCNCc2ccccc2F)c2ccc(F)cc2)cc1` (centres undefined), the inhibition was 48.2% (inactive). With `Cc1ccc(C(=O)NCCCNc2ccc(C(F)(F)F)cc2[N+](=O)[O-])cc1` the inhibition was 31.8% (inactive). For `COC(=O)C(CCSC)NC(=O)Cn1ncc2c(=O)oc3ccccc3c21` (centres undefined), the inhibition was 35.1% (inactive). With `CCc1ccc(OCC(=O)Nc2ccc(CN3CCCCC3)cc2)cc1` the inhibition was 48.2% (inactive). With `O=C1CN(c2nnnn2-c2ccccc2)CCN1` the inhibition was 35% (inactive). In the case of `NC(=S)N/N=C/c1coc2c(ccc3ccccc32)c1=O`, the inhibition is reported as 34.1% (inactive). With `N#CC(C#N)=c1ccc2c(c1)N1C3=C(CCCC3)CC3CCCCC31N=2` (centres undefined) the inhibition was 7.95% (inactive). With `N/C(Cc1ccc([N+](=O)[O-])cc1)=N\OC(=O)c1ccccc1Br` the inhibition was 55.1% (active). For `COC1=C(Nc2ccc(O)cc2)C(=O)c2ccccc2C1=O`, the inhibition was 32.3% (inactive). For `COc1ccccc1OCC(=O)N/N=C/C=C/c1ccc([N+](=O)[O-])o1`, the inhibition was 32.6% (inactive). In the case of `CCN1CCN(C(=O)N[C@@H](C(=O)N[C@@H]2C(=O)N3[C@@H]2SC(C)(C)[C@@H]3C(=O)O)c2ccccc2)C(=O)C1=O`, the inhibition is reported as 45.5% (inactive). In the case of `O=C(Nc1ccc2nc3ccccc3nc2c1)c1ccccc1`, the inhibition is reported as 70.2% (active). For `O=C(NCc1cccnc1)C1CCN(S(=O)(=O)c2cccnc2)CC1`, the inhibition was 33.3% (inactive). For `COc1ccccc1NS(=O)(=O)c1ccc(NC(=O)Cc2cccs2)cc1`, the inhibition was 31.7% (inactive). For `CCOc1ccc(OCCCCn2ccnc2)cc1`, the inhibition was 34.5% (inactive). In the case of `Nc1nc(-c2ccco2)nn1S(=O)(=O)c1ccccc1`, the inhibition is reported as 23.4% (inactive). For `CCOc1ccccc1N/C=C(\C#N)c1nc2ccccc2n1C`, the inhibition was 12.5% (inactive). For `CCOC(=O)c1nc(C)sc1-c1ccnn1S(=O)(=O)c1ccc(C)cc1`, the inhibition was 29.4% (inactive). For `Fc1ccc(NC(=S)N2CCSC2c2cccs2)cc1` (centres undefined), the inhibition was 17.1% (inactive). In the case of `CCCCOc1ccc(C(=O)CCN2CCCCC2)cc1`, the inhibition is reported as 41.4% (inactive). With `COc1cccc(CN(C)CC(=O)Nc2cccc(S(N)(=O)=O)c2)c1OC` the inhibition was 33.9% (inactive). In the case of `CCOC(=O)c1ccc(N2C(=O)CC(N3CCCC(C)C3)C2=O)cc1` (centres undefined), the inhibition is reported as 35.9% (inactive). In the case of `O=C1CC(c2ccccc2Cl)CC(O)=C1C=Nc1ccccc1` (centres undefined), the inhibition is reported as 52.8% (active). In the case of `COc1ccccc1CN(Cc1nc2ccccc2c(=O)[nH]1)C(=O)Nc1ccccc1`, the inhibition is reported as 36.4% (inactive). For `CCOC(=O)c1c(NC2OC(=O)c3c2ccc(OC)c3OC)sc(C(=O)OC(C)(C)C)c1C` (centres undefined), the inhibition was 57.5% (active). With `c1ccc2cc(CSCc3nc4ccccc4[nH]3)ccc2c1` the inhibition was 42.5% (inactive). With `O=C(NNC(=O)c1ccc(-c2ccccc2)cc1)Nc1ccc(F)cc1F` the inhibition was 20.4% (inactive). In the case of `Oc1c(CN2CCCCC2)cc(Br)c2cccnc12`, the inhibition is reported as 26.2% (inactive). In the case of `CC12CCC(C(=O)O)(C/C1=N\O)C2(C)C` (centres undefined), the inhibition is reported as 15% (inactive). For `CCCC(=O)c1ccc(-c2ccccc2)cc1`, the inhibition was 52.4% (active). With `O=C(/C=C/c1ccccc1)N1CCC(c2ccccc2)C1` (centres undefined) the inhibition was 54% (active). With `CCc1cccc(CC)c1NC(=S)NCCc1c(C)[nH]c2ccccc12` the inhibition was 37.9% (inactive). With `COC(=O)c1ccccc1SC1CC(=O)N(c2ccccc2)C1=O` (centres undefined) the inhibition was 40.2% (inactive). For `CC1CCN(c2ccccc2NC(=O)c2ccc(N3CCOCC3)c([N+](=O)[O-])c2)CC1`, the inhibition was 1.35% (inactive). In the case of `Clc1ccc(OCCCN2CCCC2)cc1Cl`, the inhibition is reported as 39.5% (inactive). For `COc1ccc(Cc2nnc(SC)[nH]c2=O)cc1`, the inhibition was 22.6% (inactive). For `CCOc1cc(C(=O)OCC(=O)Nc2ncc(Cl)c(C)c2Cl)ccc1OCC(=O)N1CCOCC1`, the inhibition was 27.4% (inactive). In the case of `CCN(CC)c1ccc(N=Cc2ccc([N+](=O)[O-])o2)cc1`, the inhibition is reported as 64.2% (active). For `C/C(=N\N(C)C)C1=C(O)c2ccccc2C1=O`, the inhibition was 29.9% (inactive). In the case of `FC(F)Oc1ccc(/C=N/c2c(-c3ccc(OC(F)F)cc3)nc3n2CCS3)cc1`, the inhibition is reported as 31.2% (inactive). In the case of `CCOC(=O)c1cccnc1SCC(=O)NCc1ccccc1`, the inhibition is reported as 41.5% (inactive). In the case of `O=C(COc1ccccc1Cl)NCCC1=CCCCC1`, the inhibition is reported as 38.7% (inactive). With `Cc1cc(Cl)c(OCCCN2CCCCC2)c(Br)c1` the inhibition was 33.4% (inactive). With `O=C1C2C(C(=O)N1/N=C/c1cc(Br)cc([N+](=O)[O-])c1O)C1C=CC2C12CC2` (centres undefined) the inhibition was 59.4% (active). For `CCOc1ccc2nc(SC3CC(=O)N(c4cccc(OC)c4)C3=O)sc2c1` (centres undefined), the inhibition was 32.1% (inactive). For `COc1cc2ccccc2c2c1CCCC2=O`, the inhibition was 27.6% (inactive). With `COc1cccc(-c2nn(C)c3sc(C(=O)N4CCOCC4)cc23)c1` the inhibition was 35.3% (inactive). With `COCC(=O)OCC(=O)Nc1cc(C(C)(C)C)nn1-c1ccccc1` the inhibition was 25.4% (inactive). For `O=S(=O)(Nc1cc(Sc2cccc3cccnc23)c(O)c2ccccc12)c1ccc(F)cc1`, the inhibition was 56.7% (active). In the case of `C/C(=N/Nc1ccc([N+](=O)[O-])cc1)c1ccc(C)cc1C`, the inhibition is reported as 49% (inactive). For `COC(=O)c1ccc(Oc2ccc(S(=O)(=O)N3CCCCC3)cc2N)cc1`, the inhibition was 92.3% (active). In the case of `COc1ccc(C(=O)O/N=C(\N)Cc2ccc(Cl)cc2Cl)cc1OC`, the inhibition is reported as 40.5% (inactive). In the case of `CCCCCCOc1ccc(-c2ccc(C#N)cn2)cc1`, the inhibition is reported as 34.9% (inactive). For `CS(=O)(=O)N1CCC(C(=O)Nc2ccc3c(c2)OCO3)CC1`, the inhibition was 30.6% (inactive). With `COc1cccc(C(=O)N2CCCC(c3nc(-c4cccs4)no3)C2)c1` (centres undefined) the inhibition was 29.9% (inactive). With `CN(C)CCN(C(=O)/C=C/c1cccs1)c1nc2ccc(F)cc2s1` the inhibition was 72.1% (active). With `COc1ccc(CCNC(=O)c2sc3cc(C)ccc3c2Cl)cc1` the inhibition was 35.8% (inactive). In the case of `CN1C/C(=C/c2ccncc2)C(=O)/C(=C/c2ccncc2)C1`, the inhibition is reported as 13.2% (inactive). In the case of `Cc1cccc(Oc2nc(CN3CCOCC3)nc3sc4c(c23)CCCC4)c1`, the inhibition is reported as 51.5% (active). With `CCOc1ccc(CNC(=O)c2cc3oc4ccccc4c3n2C)cc1` the inhibition was 7.2% (inactive). With `N#Cc1ccc(-c2ccc(Cl)cc2)nc1SCC(=O)c1cccc(Cl)c1` the inhibition was 26.4% (inactive). In the case of `CC1=C(C(=O)Nc2ccc(Cl)cc2)C(c2ccncc2)C(C#N)=C(SCC(N)=O)N1` (centres undefined), the inhibition is reported as 32.1% (inactive). For `Cc1ccc(OC(=S)Nc2ccc(O)cc2)cc1`, the inhibition was 90.7% (active). With `OCCCN=c1cc(-c2ccccc2)oc2ccc(Cl)cc12` the inhibition was 43.6% (inactive). With `Cc1nc2c(=O)n(C)c(=O)n(C)c2nc1Cl` the inhibition was 36.3% (inactive). In the case of `CCC(=O)N(Cc1cc2c(C)ccc(C)c2[nH]c1=O)C1CCCCC1`, the inhibition is reported as 27.1% (inactive). With `O=C(CCN1CCc2ccccc2C(c2ccccc2)C1)c1ccc2c(c1)OCCO2` (centres undefined) the inhibition was 30% (inactive). For `Cc1c([N+](=O)[O-])c(C(=O)Nc2ccc3c(c2)OCCO3)nn1C`, the inhibition was 27.4% (inactive). With `CCN(CC)c1ccc(NC(=O)Cn2cc3c(n2)CCC(C)C3)c(C)c1` (centres undefined) the inhibition was 50.9% (active). For `CCOC(=O)c1cnc2ccccc2c1Nc1cc(C(=O)O)ccc1C`, the inhibition was 26.6% (inactive). In the case of `Cc1ccc(C(=O)NCCSCc2ccccc2)cc1[N+](=O)[O-]`, the inhibition is reported as 52.6% (active). In the case of `CN(C)CCNC(=O)COc1ccc(Cl)cc1Cl`, the inhibition is reported as 25.2% (inactive). For `COc1cccc(CN2CCC(C(=O)N3CCN(c4ccccc4F)CC3)CC2)c1OC`, the inhibition was 37.2% (inactive). For `Nc1ccc(C(=O)Nc2nc3ccccc3s2)cc1`, the inhibition was 69.7% (active). With `CCOC(=O)n1c(=O)n(Cc2ccccc2)c2ccccc21` the inhibition was 25.8% (inactive). For `CCN(CC)C1CC(=O)N(c2cccc(C)c2)C1=O` (centres undefined), the inhibition was 57.5% (active). With `Cc1ccc(NC(=O)c2cccc(S(=O)(=O)N(C)c3ccccc3)c2)cc1S(=O)(=O)N1CCOCC1` the inhibition was 28.9% (inactive). In the case of `COC(=O)c1ccc(C(=O)OC)c(NC(=O)COC(=O)C2CCCCC2)c1`, the inhibition is reported as 7% (inactive). For `CCNC(=S)SCCOc1ccccc1C`, the inhibition was 57.5% (active). For `O=[N+]([O-])c1cccc(CNc2ccc3c(c2)CCC3)c1`, the inhibition was 52.9% (active). For `COC(=O)/C=C/C(=O)Nc1cccc(C(F)(F)F)c1`, the inhibition was 56.3% (active). For `COc1ccc(N2CCN(CCNC(=O)Nc3ccc(Cl)cc3)CC2)cc1`, the inhibition was 22.3% (inactive). With `Cc1c(NC(=O)c2cc3c(s2)-c2ccccc2OC3)cccc1[N+](=O)[O-]` the inhibition was 34.7% (inactive). For `Cc1cc(SC#N)cc(C)c1NC(=O)CCl`, the inhibition was 21.6% (inactive). In the case of `Cn1nnc(NC(=O)/C=C/c2ccco2)n1`, the inhibition is reported as 35% (inactive). With `CS(=O)(=O)N1N=C(c2ccco2)CC1c1ccc(Cl)cc1` (centres undefined) the inhibition was 19.9% (inactive). In the case of `C(=C\c1nc(N2CCCC2)c2ccccc2n1)/c1ccccc1`, the inhibition is reported as 78.1% (active). For `CCOc1nnc(C)c2c(C)n(-c3cccc(Cl)c3)nc12`, the inhibition was 25.5% (inactive). For `CCCCOC(=O)Oc1ccc2c(=O)c(Oc3cc(C)cc(C)c3)coc2c1`, the inhibition was 45.8% (inactive).
